Measured values from PubChem BioAssay AID504905 (The Scripps Research Institute Molecular Screening Center, 2011).
The list shows a part of the results. A number with no mark means an inactive call. Cut-off read from the data, not from the text of the source: active = activation above about 17%; inactive = the rest.

Biological target: 5-hydroxytryptamine receptor 5A (Homo sapiens) (UniProt P47898)
Assay: activation of human 5-HT5A receptor – cell-based, luminescence, counter-screen for OPRM1-OPRD1 heterodimer agonist project (AID 504905);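 note: 0% = vehicle-treated cells and 100% = reference agonist response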
Conditions: HTR5A agonist counterscreen, at 9.3 µM, stronger effect = higher value

Sequence of 5-hydroxytryptamine receptor 5A (Homo sapiens) (P47898 whole entry, looked up): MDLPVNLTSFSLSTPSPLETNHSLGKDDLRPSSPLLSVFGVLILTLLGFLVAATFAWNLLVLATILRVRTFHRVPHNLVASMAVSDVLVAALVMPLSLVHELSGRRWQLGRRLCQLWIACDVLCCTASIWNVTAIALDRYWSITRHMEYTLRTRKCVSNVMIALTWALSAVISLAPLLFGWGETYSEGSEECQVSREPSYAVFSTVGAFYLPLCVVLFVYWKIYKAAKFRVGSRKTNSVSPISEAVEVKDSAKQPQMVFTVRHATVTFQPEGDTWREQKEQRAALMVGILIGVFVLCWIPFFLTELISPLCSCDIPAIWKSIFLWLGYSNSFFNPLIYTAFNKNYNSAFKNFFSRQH

Structure (SMILES) | activation
CCC1(C)CC(CCNCc2ccc(N(C)C)cc2)(c2ccc(F)cc2)CCO1 (centres undefined) | 0.44%
CCOC(=O)C1(CCc2ccccc2)CCN(Cc2ccco2)CC1 | 3.8%
COC1C(O)C(C)OC(OC2CCC3(C=O)C(CCC4C3CCC3(C)C(C5=CC(=O)OC5)CCC43O)C2)C1O (centres undefined) | 13.7%
C[C@]12CC[C@H](O)C[C@H]1CC[C@@H]1C2CC[C@]2(C)[C@@H](C3=CC(=O)OC3)[C@@H](O)C[C@]12O (some centres undefined) | -0.48%
